# In ChEMBL document CHEMBL3988442, “University of Dundee, Small-Polar-MMV Screening Library” (2021):
# For some assays here: Entries with a potency or affinity are not part of this list.
# Experiments:
# Set-up in all cases: scale not given: direction of the effect not stated beside the values
# [1] = biological target: Protein translocase subunit SecA (Escherichia coli (strain K12)) (UniProt P10408); test: Assay to Identify E. coli SecA ATPase Inhibitors; assay type: functional; settings: 30 µM
# Chain of Protein translocase subunit SecA (Escherichia coli (strain K12)) (P10408 whole entry): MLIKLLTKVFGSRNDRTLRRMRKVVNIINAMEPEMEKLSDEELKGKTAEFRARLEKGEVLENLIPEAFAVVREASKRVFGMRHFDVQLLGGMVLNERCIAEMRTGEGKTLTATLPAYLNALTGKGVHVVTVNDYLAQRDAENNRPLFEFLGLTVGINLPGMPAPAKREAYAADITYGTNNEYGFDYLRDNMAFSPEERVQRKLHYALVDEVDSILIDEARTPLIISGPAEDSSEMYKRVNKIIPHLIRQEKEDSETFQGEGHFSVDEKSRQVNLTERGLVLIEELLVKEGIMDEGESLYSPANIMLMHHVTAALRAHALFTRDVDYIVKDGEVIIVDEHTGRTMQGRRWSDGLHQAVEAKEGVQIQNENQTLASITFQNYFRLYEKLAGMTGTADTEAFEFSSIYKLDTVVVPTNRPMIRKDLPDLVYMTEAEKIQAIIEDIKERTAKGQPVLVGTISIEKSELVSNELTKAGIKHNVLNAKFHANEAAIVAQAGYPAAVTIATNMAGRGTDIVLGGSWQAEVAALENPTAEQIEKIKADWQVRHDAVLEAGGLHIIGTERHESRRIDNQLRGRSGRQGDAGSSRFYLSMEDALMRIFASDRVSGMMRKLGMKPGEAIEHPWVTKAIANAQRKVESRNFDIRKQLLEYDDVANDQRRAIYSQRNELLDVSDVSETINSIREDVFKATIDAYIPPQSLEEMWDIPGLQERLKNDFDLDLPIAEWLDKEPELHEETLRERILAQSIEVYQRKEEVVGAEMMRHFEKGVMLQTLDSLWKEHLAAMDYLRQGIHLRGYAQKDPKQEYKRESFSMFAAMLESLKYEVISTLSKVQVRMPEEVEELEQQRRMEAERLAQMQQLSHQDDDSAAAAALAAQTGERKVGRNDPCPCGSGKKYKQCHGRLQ
# [2] = biological target: T1, Ubiquitin-activating enzyme e1, putative (Leishmania donovani (strain BPK282A1)) (UniProt E9BSI1); test: Leishmania donovani Ubiquitin Activating Enzyme (LdE1); assay type: functional; settings: 30 µM
# T1 sequence (whole entry): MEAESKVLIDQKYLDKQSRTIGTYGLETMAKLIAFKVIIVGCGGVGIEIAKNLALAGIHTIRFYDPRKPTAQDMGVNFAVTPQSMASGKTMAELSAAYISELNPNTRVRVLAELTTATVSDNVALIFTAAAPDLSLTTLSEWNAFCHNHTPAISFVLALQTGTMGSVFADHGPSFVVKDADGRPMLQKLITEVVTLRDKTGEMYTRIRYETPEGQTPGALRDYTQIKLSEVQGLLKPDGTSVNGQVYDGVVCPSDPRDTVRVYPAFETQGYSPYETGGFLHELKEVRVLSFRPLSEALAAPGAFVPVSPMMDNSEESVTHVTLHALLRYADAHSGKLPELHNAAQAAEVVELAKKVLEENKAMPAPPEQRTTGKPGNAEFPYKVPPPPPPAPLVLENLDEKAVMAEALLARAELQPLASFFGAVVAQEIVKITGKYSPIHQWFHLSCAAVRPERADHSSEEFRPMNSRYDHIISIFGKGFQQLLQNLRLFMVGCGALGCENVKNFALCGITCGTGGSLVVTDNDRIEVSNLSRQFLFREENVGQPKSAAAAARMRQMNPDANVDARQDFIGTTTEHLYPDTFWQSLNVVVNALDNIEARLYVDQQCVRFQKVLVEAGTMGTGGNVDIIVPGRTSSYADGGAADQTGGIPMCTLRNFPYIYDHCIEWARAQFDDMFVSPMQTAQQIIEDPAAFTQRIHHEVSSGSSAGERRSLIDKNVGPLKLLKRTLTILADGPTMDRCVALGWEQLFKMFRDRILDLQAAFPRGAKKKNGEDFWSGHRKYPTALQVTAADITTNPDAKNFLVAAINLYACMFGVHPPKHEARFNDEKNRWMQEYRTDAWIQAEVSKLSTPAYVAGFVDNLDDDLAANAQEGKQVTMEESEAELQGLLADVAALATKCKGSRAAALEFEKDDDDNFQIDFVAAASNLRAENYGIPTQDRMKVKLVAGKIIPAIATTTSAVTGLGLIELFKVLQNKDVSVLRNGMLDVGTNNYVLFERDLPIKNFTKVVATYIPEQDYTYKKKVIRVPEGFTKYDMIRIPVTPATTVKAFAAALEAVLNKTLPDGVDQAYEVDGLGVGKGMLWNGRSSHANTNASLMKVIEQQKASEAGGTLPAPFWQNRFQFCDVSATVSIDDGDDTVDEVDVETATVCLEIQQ
# [3] = biological target: AMP-activated protein kinase, AMPK (Homo sapiens) (UniProt P54646+O43741+P54619+Q9UGJ0+Q9Y478+Q13131+Q9UGI9); test: AMP-dependent Kinase enzyme assay. An in vitro enzyme assay that detects ADP turnover that is directly proportional to AMPK activity. This uses naive AMPK that is activated during the assay with MK-8722; assay type: functional; settings: 30 µM
# [4] = biological target: Sialic acid-binding Ig-like lectin 9 (Homo sapiens) (UniProt Q9Y336); test: Hs-Siglec9 ALPHAscreen SOP 20170721; settings: 10 µM
# Chain of Sialic acid-binding Ig-like lectin 9 (Homo sapiens) (Q9Y336 whole entry): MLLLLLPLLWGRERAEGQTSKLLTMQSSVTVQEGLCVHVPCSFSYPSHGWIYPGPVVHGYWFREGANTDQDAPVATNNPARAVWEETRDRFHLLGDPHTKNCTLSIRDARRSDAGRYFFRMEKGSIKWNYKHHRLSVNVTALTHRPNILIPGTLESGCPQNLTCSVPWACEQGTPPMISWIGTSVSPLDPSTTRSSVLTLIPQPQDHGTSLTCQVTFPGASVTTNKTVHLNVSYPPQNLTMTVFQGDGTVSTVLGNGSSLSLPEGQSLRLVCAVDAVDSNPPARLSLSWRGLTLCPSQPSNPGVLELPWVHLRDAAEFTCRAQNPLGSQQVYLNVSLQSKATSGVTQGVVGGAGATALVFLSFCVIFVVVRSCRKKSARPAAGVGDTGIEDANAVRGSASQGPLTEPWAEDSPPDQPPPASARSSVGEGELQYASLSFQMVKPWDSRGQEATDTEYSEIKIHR
# [5] = tested on: Trypanosoma cruzi; test: Trypanosoma cruzi phosphomannomutase and mannose-1-phosphate guanylyltransferase assay; assay type: functional; settings: 10 µM
# [6] = biological target: T2, Arginase-2, mitochondrial (Homo sapiens) (UniProt P78540); test: in vitro enzyme assay to detect the production of urea directly proportional to the activity of Arginase II; assay type: functional; settings: 33.3 µM; note: in the data most compounds retested in dose-response had high values
# T2 sequence (whole entry): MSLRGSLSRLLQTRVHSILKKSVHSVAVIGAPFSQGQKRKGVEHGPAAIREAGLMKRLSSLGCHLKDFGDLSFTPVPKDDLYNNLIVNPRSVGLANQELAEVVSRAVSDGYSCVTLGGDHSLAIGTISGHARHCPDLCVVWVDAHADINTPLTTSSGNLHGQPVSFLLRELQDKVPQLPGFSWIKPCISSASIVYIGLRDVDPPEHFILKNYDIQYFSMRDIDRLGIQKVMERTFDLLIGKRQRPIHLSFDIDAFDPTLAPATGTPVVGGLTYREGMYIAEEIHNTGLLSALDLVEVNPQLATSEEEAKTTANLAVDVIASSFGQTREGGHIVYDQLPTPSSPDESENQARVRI
# [7] = biological target: T3, Proteasome subunit beta (Trypanosoma cruzi) (UniProt O96673); test: Trypanosoma cruzi proteasome chymotrypsin-like activity (TcProtChymo) assay.; note: in the data most compounds retested in dose-response had high values; assay type: functional; settings: 9.37 µM
# T3 sequence (whole entry): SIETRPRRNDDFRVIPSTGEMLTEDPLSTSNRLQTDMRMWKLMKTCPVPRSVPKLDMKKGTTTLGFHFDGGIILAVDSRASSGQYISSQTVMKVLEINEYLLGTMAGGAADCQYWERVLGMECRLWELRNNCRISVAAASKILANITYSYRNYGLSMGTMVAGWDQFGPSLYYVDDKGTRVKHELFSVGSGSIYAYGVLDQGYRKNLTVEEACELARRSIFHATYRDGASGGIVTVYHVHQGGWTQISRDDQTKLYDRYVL
# [8] = organism: Homo sapiens; test: To identify inhibition of the IFN signalling (Jak-Stat) pathway via expression of an eGFP reporter gene under the control of an IFN-stimulated response element (ISRE) containing MxA promoter.; assay type: functional; settings: 30 µM
# [9] = biological target: T4, Tyrosyl-tRNA synthetase, putative (Trypanosoma cruzi (strain CL Brener)) (UniProt Q4DSP6); test: Trypanosoma cruzi tyrosyl tRNA synthetase (TcYRS) _High Tyrosine SOP; assay type: functional; settings: 30 µM; note: in the data most compounds retested in dose-response had high values
# T4 sequence (whole entry): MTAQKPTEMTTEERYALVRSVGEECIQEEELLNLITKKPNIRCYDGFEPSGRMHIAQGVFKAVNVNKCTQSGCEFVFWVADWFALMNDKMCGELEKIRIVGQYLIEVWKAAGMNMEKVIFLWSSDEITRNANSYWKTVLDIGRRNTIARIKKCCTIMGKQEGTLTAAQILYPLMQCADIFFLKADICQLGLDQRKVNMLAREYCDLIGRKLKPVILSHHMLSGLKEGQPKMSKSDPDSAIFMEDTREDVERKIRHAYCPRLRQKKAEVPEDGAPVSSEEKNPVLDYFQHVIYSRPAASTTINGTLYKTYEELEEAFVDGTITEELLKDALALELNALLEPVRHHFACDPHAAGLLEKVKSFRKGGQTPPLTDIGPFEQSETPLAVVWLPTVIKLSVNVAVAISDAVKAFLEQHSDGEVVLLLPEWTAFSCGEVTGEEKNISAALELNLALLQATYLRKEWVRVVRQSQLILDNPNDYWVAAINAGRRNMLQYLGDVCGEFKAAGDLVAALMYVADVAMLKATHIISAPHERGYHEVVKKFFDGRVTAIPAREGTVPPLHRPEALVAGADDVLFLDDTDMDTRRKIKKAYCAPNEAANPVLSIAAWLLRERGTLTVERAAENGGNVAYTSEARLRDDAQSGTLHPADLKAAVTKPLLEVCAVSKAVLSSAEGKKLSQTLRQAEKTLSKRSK
# [10] = biological target: T4, Tyrosyl-tRNA synthetase, putative (Trypanosoma cruzi (strain CL Brener)); test: Trypanosoma cruzi tyrosyl tRNA synthetase (TcYRS) SOP; assay type: functional; settings: 30 µM
# [11] = biological target: Chromo domain-containing protein 1 (Saccharomyces cerevisiae (strain ATCC 204508 / S288c) (Baker's yeast)) (UniProt P32657); test: ScCHD-1 Enzyme Inhibition Assay; assay type: functional; settings: 30 µM; note: in the data most compounds retested in dose-response had high values
# Chain of Chromo domain-containing protein 1 (Saccharomyces cerevisiae (strain ATCC 204508 / S288c) (Baker's yeast)) (P32657 whole entry, the tested form may be a part): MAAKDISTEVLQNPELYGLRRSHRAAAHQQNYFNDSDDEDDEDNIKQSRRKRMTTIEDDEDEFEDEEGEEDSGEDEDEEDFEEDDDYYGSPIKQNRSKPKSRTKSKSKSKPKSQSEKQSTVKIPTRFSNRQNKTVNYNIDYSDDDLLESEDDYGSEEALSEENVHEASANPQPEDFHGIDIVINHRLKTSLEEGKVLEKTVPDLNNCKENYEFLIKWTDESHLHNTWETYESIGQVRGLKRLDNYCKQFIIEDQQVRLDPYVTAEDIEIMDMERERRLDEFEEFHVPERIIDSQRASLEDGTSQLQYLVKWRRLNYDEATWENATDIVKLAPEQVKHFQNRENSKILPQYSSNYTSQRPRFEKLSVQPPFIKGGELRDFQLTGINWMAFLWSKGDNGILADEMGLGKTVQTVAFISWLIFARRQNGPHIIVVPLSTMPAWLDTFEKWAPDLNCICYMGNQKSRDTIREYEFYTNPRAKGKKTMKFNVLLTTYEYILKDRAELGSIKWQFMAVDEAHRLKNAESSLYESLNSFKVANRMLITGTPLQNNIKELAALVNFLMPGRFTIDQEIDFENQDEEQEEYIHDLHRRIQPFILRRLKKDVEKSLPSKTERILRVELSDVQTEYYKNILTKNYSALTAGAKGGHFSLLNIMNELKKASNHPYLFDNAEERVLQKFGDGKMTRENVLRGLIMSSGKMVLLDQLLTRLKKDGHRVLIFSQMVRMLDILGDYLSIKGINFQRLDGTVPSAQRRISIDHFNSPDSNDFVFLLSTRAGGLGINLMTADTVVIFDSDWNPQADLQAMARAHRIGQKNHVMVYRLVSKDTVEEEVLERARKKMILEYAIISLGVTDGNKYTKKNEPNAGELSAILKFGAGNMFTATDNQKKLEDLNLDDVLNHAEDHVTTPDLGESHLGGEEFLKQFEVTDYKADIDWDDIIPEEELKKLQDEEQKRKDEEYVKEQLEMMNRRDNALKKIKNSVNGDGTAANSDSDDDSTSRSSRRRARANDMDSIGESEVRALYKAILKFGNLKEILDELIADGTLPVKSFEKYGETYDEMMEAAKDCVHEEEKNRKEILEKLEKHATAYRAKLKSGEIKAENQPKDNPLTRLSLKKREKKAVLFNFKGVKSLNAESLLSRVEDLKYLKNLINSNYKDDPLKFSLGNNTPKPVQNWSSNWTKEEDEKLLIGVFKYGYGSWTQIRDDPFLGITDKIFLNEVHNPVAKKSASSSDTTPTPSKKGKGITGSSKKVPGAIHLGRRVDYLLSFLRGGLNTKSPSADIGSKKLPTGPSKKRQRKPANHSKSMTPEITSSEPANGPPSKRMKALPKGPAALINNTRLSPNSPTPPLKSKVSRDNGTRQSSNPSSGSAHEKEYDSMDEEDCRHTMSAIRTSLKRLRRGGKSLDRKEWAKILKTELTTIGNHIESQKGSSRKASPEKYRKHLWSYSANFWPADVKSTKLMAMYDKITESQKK
Structure (SMILES),Percent Effect [1] [%],Percent Effect [2] [%],Percent Effect [3] [%],Percent Effect [4] [%],Percent Effect [5] [%],Percent Effect [6] [%],Percent Effect [7] [%],Percent Effect [8] [%],Percent Effect [9] [%],Percent Effect [10] [%],Percent Effect [11] [%]
CS(=O)(=O)NC[C@]12COC[C@H]1CN(C(=O)C1CCCCC1)C2,-1.23,0,2.98,-0.175,-1.47,14.3,17.7,-0.518,-20.5,-25.6,3.02
O=C(Nc1cc(F)ccc1OCC1CCCO1)N1CCCC1 (stereo unspecified),-0.769,2.6,-5.42,10.4,6.55,3.56,-2.37,-1.89,2.91,14.6,-5.42
CC(C)Oc1ncccc1CNC(=O)N1CCC(C(N)=O)C1 (stereo unspecified),-6.99,5.26,-1.63,3.84,-4.51,2.68,2,23.8,1.47,7.32,-0.235
CN(C)C(=O)CS(=O)(=O)Cc1cc(Cl)c2c(c1)OCO2,-3.08,18.4,-1.27,2.86,-0.654,3.96,5.16,-13.9,6.4,23.5,-7.39
O=C(NCCCn1cccn1)N1CCCC1c1ccncc1 (stereo unspecified),-5.24,2.67,-0.283,0.781,-6.13,-1.56,15.3,25.4,0.546,1.24,-6.79
CNc1nc2c(c(C(=O)N3CCCC3)n1)CN(Cc1nccn1C)CC2,-4.21,16.4,-8.14,7.16,2.38,-2.79,19.4,8.05,7.29,8.64,-2.56
CC(C)NC(=O)c1nnn(-c2cccc(C(F)(F)F)c2)c1C1CC1,-3.01,15.3,-3.96,15.4,5.73,15.4,22.8,11.4,4.21,12.8,77.3
O=C1CCC2(CCN(Cc3cc(F)ccc3Cl)CC2)CN1C1CCCC1,0.0694,13.3,-4.38,3.44,3.99,0,18.1,18.2,7.1,13.6,-2.27
O=C(c1ccsc1)N1CCCC(c2cc(C(F)(F)F)[nH]n2)C1 (stereo unspecified),-8.76,5.26,10.2,-0.389,-4.39,0.719,-2.12,24.2,0.493,3.7,7.08
O=C(c1ccno1)N1CC[C@@H]2O[C@@H](COCCN3CCCC3)CC[C@@H]21,-3.63,10.8,1.12,-3.29,1.66,-1.59,21.2,-0.519,5.41,15.4,-2.39
OCC1CCCN1c1cc(N2CCc3ccccc3C2)ncn1 (stereo unspecified),-5.73,5.2,-4.03,-9.93,8.13,-6.95,7.84,-3.87,3.81,14.1,-20.3
CCOc1ncccc1C(=O)NCCN(CC)C1CC1,-6.27,3.8,1.07,-1.89,-0.103,5.38,8.75,5.7,1.04,0,-23.1
O=C(Cn1cc(C(=O)O)ccc1=O)Nc1ccc(F)cc1Cl,-1.48,14.7,2.96,5.48,1.18,-12.2,11.5,-15,6.35,5.13,-9.34
CCOc1ccc(NC(=O)NCc2csc(NC)n2)cc1C,-1.88,10.8,-11.1,14.3,1.95,0.924,-1.26,19.8,12.9,23.2,-3.54
O=C(c1c[nH]c(=O)c(Cl)c1)N1C[C@@H]2CC[C@H](C1)N(Cc1ccccc1)C2,-3.94,5.48,12.1,13.9,2.58,-8.78,15.2,9.64,2.08,11.1,-3.03
CCn1nc(C)c(CNC(=O)c2cn(CC3CCCO3)nn2)c1C (stereo unspecified),-6.8,0,-1.16,7.76,2.24,2.08,2.27,6.98,6.01,11.1,-0.117
